{"source": "PubChem BioAssay (Tox21)", "note": "Results filed as inconclusive are left out. A number with no mark means an inactive call. Calls of active or inactive are those of the source. The call rests on the fitted dose curve; in most records, active means well fitted cell-killing curve with a large enough effect in the repeat runs; inconclusive means weak or mixed curves, or effect the other way; inactive means flat fitted curve, though single readings scatter. Non-standard residues stand in square brackets, D forms with d. Residues, ends and D or L forms follow the SMILES beside them. *: point of attachment. Sta = CC(C)C[C@H](N)[C@@H](O)CC(=O)O; Isovaleryl = CC(C)CC(=O)*", "data": [{"test": "qHTS assay to identify small molecule antagonists of the androgen receptor (AR) signaling pathway using the MDA cell line - cell viability counter screen (AID 743041; further: on the % scale 0 is the no-effect control and ±100 the full control effect; nearly all actives have a fitted effect of over 45% in size)", "details": "MDA-kb2 viability, CellTiter-Fluor, 16 h, cells co-treated with R1881 androgen agonist; series mostly up to 70.3 µM", "text": "National Center for Advancing Translational Sciences [NCATS]\nNIH Chemical Genomics Center [NCGC]\nU.S. Environmental Protection Agency [EPA]\nNational Institutes of Environmental Health Sciences [NIEHS]\nNational Toxicology Program [NTP]\nU.S. Food and Drug Administration [FDA]\nAndrogen receptor (AR), a nuclear hormone receptor, plays a critical role in AR-dependent prostate cancer and other androgen related diseases. Endocrine disrupting chemicals (EDCs) and their interactions with steroid hormone receptors like AR may cause disruption of normal endocrine function as well as interfere with metabolic homeostasis, reproduction, developmental and behavioral functions. To identify the compounds that inhibit AR signaling, MDA-kb2 AR-luc cell line (from ATCC, deposited by Wilson et al.) was used to screen the Tox21 10K compound library. MDA-kb2 AR-luc cell line is human breast carcinoma cell line that was stably transfected with a luciferase reporter gene under control of the MMTV promoter containing response elements for both androgen receptor (AR) and glucocorticoid receptor (GR). The cytotoxicity of the Tox21 compound library against the MDA-kb2 AR-luc cell line was tested in parallel by measuring the cell viability using CellTiter-Fluor assay (Promega, Madison, WI) in the same wells.\nTox21 Assay Protocol Summary:\nMDA-kb2 AR-luc cells were dispensed at 3,000 cells/4 uL/well of culture medium into white wall/solid-bottom 1536-well plates using a Multidrop Combi (ThermoFisher Scientific, Waltham, MA) dispenser. After the assay plates were incubated at a 37C and 0% CO2 for 5 hr, 23 nL of compounds dissolved in DMSO, positive controls or DMSO only was transferred to the assay plate by a Pintool station (Kalypsys, San Diego, CA), followed by addition of 1 uL of agonist (R1881) in culture medium using a Bioraptr Flying Reagent Dispenser (FRD) workstation (Beckman Coulter, Indianapolis, IN, USA). The plates were incubated at a 37C and 0% CO2 for 16 h. After 15.5 h incubation, 1uL of CellTiter-Fluor reagent (Promega) was added using a Bioraptr FRD to each plate for measuring cytotoxicity. The fluorescence intensity was quantified on a ViewLux plate reader (PerkinElmer, Shelton, CT) following 30 min incubation at 37C and 0% CO2.", "values": [{"smiles": "CCCCC(CC)CCC(CC(C)C)OS(=O)(=O)O", "note": "(stereo not given)", "outcome": "inactive"}, {"smiles": "C[C@@H](CN1CC(=O)NC(=O)C1)N1CC(=O)NC(=O)C1", "outcome": "inactive"}, {"smiles": "C/C=C(\\C)C=O", "outcome": "inactive"}, {"smiles": "O=C(O)COc1ccc2ccccc2c1", "outcome": "inactive"}, {"smiles": "Cc1nnc(C(=O)NC(C)(C)c2nc(C(=O)NCc3ccc(F)cc3)c(O)c(=O)n2C)o1", "outcome": "inactive"}, {"smiles": "C[C@@H]1CC[C@@]2(OC1)O[C@H]1C[C@H]3[C@@H]4CC[C@H]5C[C@@H](O)CC[C@]5(C)[C@H]4CC(=O)[C@]3(C)[C@H]1[C@@H]2C", "outcome": "inactive"}, {"smiles": "Nc1cc(S(=O)(=O)O)ccc1O", "outcome": "inactive"}, {"smiles": "CC(C)(C)OC=O", "outcome": "inactive"}, {"smiles": "COC(C)(C)CC(C)=O", "outcome": "inactive"}, {"smiles": "COC(=O)C(c1ccccc1Cl)N1CCc2sccc2C1", "note": "(stereo not given)", "outcome": "inactive"}, {"smiles": "O=C(O)CCC(=O)Nc1ccc(S(=O)(=O)Nc2nccs2)cc1", "outcome": "inactive"}, {"smiles": "C=CCN1CCc2nc(N)sc2CC1", "outcome": "inactive"}, {"smiles": "Cc1ccc2ccccc2n1", "outcome": "inactive"}, {"smiles": "CC(C)(Sc1cc(C(C)(C)C)c(O)c(C(C)(C)C)c1)Sc1cc(C(C)(C)C)c(O)c(C(C)(C)C)c1", "outcome": "inactive"}, {"smiles": "CCCC(=O)CC", "outcome": "inactive"}, {"smiles": "NC[C@H]1O[C@H](O[C@H]2[C@H](O)[C@@H](O[C@H]3O[C@H](CO)[C@@H](O)[C@H](N)[C@H]3O)[C@H](N)C[C@@H]2N)[C@H](N)[C@@H](O)[C@@H]1O", "outcome": "inactive"}, {"smiles": "CCCCCCCCCCCC(C)=O", "outcome": "inactive"}, {"smiles": "CC(C)CC(=O)N[C@H](C(=O)N[C@H](C(=O)N[C@@H](CC(C)C)[C@@H](O)CC(=O)N[C@@H](C)C(=O)N[C@@H](CC(C)C)[C@@H](O)CC(=O)O)C(C)C)C(C)C", "note": "(Isovaleryl-VV[Sta]A[Sta]-OH)", "outcome": "inactive"}, {"smiles": "Cc1cc(C)c(C)c(C)c1", "outcome": "inactive"}, {"smiles": "C=CCCCCCCCCCCCCCC", "outcome": "inactive"}, {"smiles": "CC(=O)OC1CCC(C(C)(C)C)CC1", "note": "(stereo not given)", "outcome": "inactive"}, {"smiles": "COc1ccc2cc(CCC(C)=O)ccc2c1", "outcome": "inactive"}, {"smiles": "CCOC(=O)[C@H](CCc1ccccc1)N[C@H]1CS[C@H](c2cccs2)CN(CC(=O)O)C1=O", "outcome": "inactive"}, {"smiles": "CC(O)CCCCn1c(=O)c2c(ncn2C)n(C)c1=O", "note": "(stereo not given)", "outcome": "inactive"}, {"smiles": "c1cc2ccc3ccc4ccc5cccc6c(c1)c2c3c4c56", "viability change, negative = cytotoxic": "14.1% [at 3.79 µM]"}, {"smiles": "CCN(CC)CC", "outcome": "inactive"}, {"smiles": "C[C@@H]1NC(=O)[C@@H](N)CNC(=O)[C@H](C2CCNC(N)=N2)NC(=O)/C(=C/NC(N)=O)NC(=O)[C@H](CNC(=O)C[C@@H](N)CCCN)NC1=O", "note": "(stereo not given in full)", "outcome": "inactive"}, {"smiles": "CC(C)(C)C(=O)CCc1ccc(Cl)cc1", "outcome": "inactive"}, {"smiles": "CN(C)CCc1c[nH]c2ccc(C[C@H]3COC(=O)N3)cc12", "outcome": "inactive"}, {"smiles": "CC(=O)Oc1ccc(C(C)=O)cc1", "outcome": "inactive"}, {"smiles": "CCOC(=O)c1ccc(N(C)C)cc1", "outcome": "inactive"}, {"smiles": "C=CCOC(=O)CCCCCCCC", "outcome": "inactive"}, {"smiles": "CCCCCC(=O)CC", "outcome": "inactive"}, {"smiles": "CCc1ncc(C)[nH]1", "outcome": "inactive"}, {"smiles": "NNC(=O)CCCCC(=O)NN", "outcome": "inactive"}, {"smiles": "N=C(N)N", "outcome": "inactive"}, {"smiles": "CC(C)=CCC/C(C)=C\\C#N", "outcome": "inactive"}, {"smiles": "O=c1[nH]c(=O)c2cn[nH]c2[nH]1", "outcome": "inactive"}, {"smiles": "CCCCCCCCCCCCCCCC/C=C/C1CC(=O)OC1=O", "note": "(stereo not given)", "outcome": "inactive"}, {"smiles": "CN(C)c1cc(NC(=O)CNC(C)(C)C)c(O)c2c1C[C@H]1C[C@H]3[C@H](N(C)C)C(=O)C(C(N)=O)=C(O)[C@@]3(O)C(=O)C1=C2O", "outcome": "inactive"}]}]}
